Measurements taken from PubChem BioAssay AID602281 (The Scripps Research Institute Molecular Screening Center, 2012).
Several values for one entry are separate records, joined by “and”; a condition that tells them apart may be missing. Equal values may be shown once. Out of some 360,000 compounds screened, about 2,900 (0.81%) were called active.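 Rule for the calls: active = inhibition above the mean inhibition across every tested compound plus 3 SD (cut at about 22% in these data); inactive = the rest.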 Shown is part of a subset that was picked to be rich in actives. A structure can be active in one record and inactive in another.

These compounds were tested against Perilipin-5 (Homo sapiens) + 1-acylglycerol-3-phosphate O-acyltransferase ABHD5 (Homo sapiens) (UniProt Q00G26+Q8WTS1) (assay: ABHD5-PLIN5 interaction inhibitors, primary screen, cell lysate, split luciferase complementation, luminescence (AID 602281;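 note: 0% = DMSO only wells and the 100% control is not disclosed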)). Conditions: Split G. princeps luciferase complementation, 4 h, at 4 µM, stronger effect = higher value.
Perilipin-5 (Homo sapiens) + 1-acylglycerol-3-phosphate O-acyltransferase ABHD5 (Homo sapiens), sequence (Q00G26 whole entry, looked up): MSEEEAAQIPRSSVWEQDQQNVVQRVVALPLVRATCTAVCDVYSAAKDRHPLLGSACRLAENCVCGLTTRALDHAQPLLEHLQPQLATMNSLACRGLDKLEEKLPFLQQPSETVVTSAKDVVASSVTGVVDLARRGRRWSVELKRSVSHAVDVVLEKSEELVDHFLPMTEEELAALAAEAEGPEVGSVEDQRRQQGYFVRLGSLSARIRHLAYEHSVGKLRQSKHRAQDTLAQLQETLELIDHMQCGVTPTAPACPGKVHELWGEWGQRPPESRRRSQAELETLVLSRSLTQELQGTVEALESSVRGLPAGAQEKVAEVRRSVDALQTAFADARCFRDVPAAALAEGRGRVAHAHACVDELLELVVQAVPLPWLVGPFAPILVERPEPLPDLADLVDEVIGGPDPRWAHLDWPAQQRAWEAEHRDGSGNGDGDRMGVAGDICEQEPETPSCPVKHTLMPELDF
Perilipin-5 (Homo sapiens) + 1-acylglycerol-3-phosphate O-acyltransferase ABHD5 (Homo sapiens), sequence (Q8WTS1 whole entry, looked up): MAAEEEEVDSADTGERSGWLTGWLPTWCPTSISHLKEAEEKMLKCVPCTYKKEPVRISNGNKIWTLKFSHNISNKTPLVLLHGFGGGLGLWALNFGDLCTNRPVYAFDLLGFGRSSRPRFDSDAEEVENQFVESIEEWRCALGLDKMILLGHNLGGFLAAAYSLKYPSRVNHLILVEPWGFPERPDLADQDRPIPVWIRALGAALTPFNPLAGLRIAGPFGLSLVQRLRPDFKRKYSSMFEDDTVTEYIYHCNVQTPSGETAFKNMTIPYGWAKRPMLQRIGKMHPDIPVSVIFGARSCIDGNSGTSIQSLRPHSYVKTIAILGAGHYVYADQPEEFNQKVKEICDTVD

| Structure (SMILES) | inhibition |
| --- | --- |
| COc1cccc(N2CC(NS(=O)(=O)c3cccs3)CC2=O)c1 (stereo unspecified) | 0.8% (inactive) |
| O=C1OCCOC2CCCc3oc(-c4ccccc4)c1c32 (stereo unspecified) | -3.07% (inactive) |
| O=C(/C=C/c1ccccc1)c1ccccc1O | 22.9% (active) |
| COc1cc(C(=O)NNC(=O)c2ccc(S(=O)(=O)N3CCCCC3)cc2)cc(OC)c1OC | 0.06% (inactive) |
| c1cc(-c2ccc3[nH]ccc3c2)n2ccnc2c1 | 0.38% (inactive) |
| O=[N+]([O-])c1ccc(N=NNc2ccc([N+](=O)[O-])cc2)cc1 | -4.36% (inactive) |
| CC1=C(C(=O)N2CCOCC2)CC(CC(=O)NCc2ccco2)C(=O)N1Cc1ccc(F)cc1 (stereo unspecified) | 5.09% (inactive) |
| COc1ccc(/C=C/C(=O)c2cc(Br)ccc(=O)c2O)cc1 | 22.1% (active) |
| Cc1cccc(C)c1NC(=O)C(Cl)C(=O)c1ccccc1 (stereo unspecified) | 38.3% (active) |
| Cc1ccsc1C(=O)NC1CCCCC1C (stereo unspecified) | 4.79% (inactive) |
| CC(C)c1ccc2oc(=O)cc(CN3CCN(Cc4ccccc4)CC3)c2c1 | -1.39% (inactive) |
| O=C(Nc1nccs1)C1CCN(S(=O)(=O)c2ccc(Cl)c(C(F)(F)F)c2)CC1 | -4.59% (inactive) |
| COc1ccc(-c2cc3n(n2)CCc2nc4ccccc4n2-3)cc1 | 5.6% (inactive) |
| CCC1CCCCN1C(=S)Nc1ccc(S(=O)(=O)Nc2ncccn2)cc1 (stereo unspecified) | -5.25% (inactive) |
| O=C1Cc2cc(S(=O)(=O)Nc3cccc(F)c3)ccc2N1 | -4.67% (inactive) |
| Cc1ccnc(SCCn2c(N(C)Cc3ccccc3)nc3c2c(=O)n(C)c(=O)n3C)n1 | -0.81% (inactive) |
| CCOC(=O)C(=Cc1ccccc1)C(=O)c1ccccc1 | 86.5% (active) |
| O=C(NC1=CC(=O)c2ccccc2C1=O)c1ccccc1 | 84.6% (active) |
| Cc1ccc(CS(=O)(=O)CCC(=O)NC2CC2)cc1 | 0.91% (inactive) |

| Structure (SMILES) | inhibition |
| --- | --- |
| CCn1c(CNC(=O)c2ccc(OC)c(OC)c2)nnc1SCC(=O)Nc1ccccc1 | -3.29% (inactive) |
| Fc1ccc(Nc2nnns2)cc1 | -1.08% (inactive) |
| Cc1c(CCOC(=O)CC23CC4CC(CC(C)(C4)C2)C3)sc[n+]1Cc1ccc([N+](=O)[O-])cc1 | 19% (inactive) and 24.3% (active) |
| CC(=O)N[C@H]1[C@H]([C@H](O)[C@H](O)CO)OC(C(=O)O)=C[C@@H]1O | 1.93% (inactive) |
| O=C(Cn1c(=O)n(Cc2ccco2)c(=O)c2ccccc21)NCC1CCCO1 (stereo unspecified) | -2.17% (inactive) |
| O=C(NCCCN1CCOCC1)C1CCCN(S(=O)(=O)N2CCCCC2)C1 (stereo unspecified) | -6.18% (inactive) |
| Cc1nc2ccccn2c1C(=O)NN=C1CCN(C)CC1 | -0.19% (inactive) |
| Cc1cc(C)n(CC(C)NCc2c(C(=O)N3CCOCC3)nc3c(C)cccn23)n1 (stereo unspecified) | 1.11% (inactive) |
| CC1CSc2nnc(CCc3ccccc3)n21 (stereo unspecified) | 0.6% (inactive) |
| Cc1cc(C)c(NC(=O)CN2C(=O)NC(Cc3ccccc3)C2=O)c(C)c1 (stereo unspecified) | 3.3% (inactive) |
| CSc1ccccc1OCc1cc(C(=O)N2C[C@H]3CC[C@H]2C3)no1 | -0.37% (inactive) |
| COc1ccc(C(CNC(=O)COc2ccc([N+](=O)[O-])cc2)N2CCCCC2)cc1 (stereo unspecified) | -7.05% (inactive) |
| CCOC(=O)c1cccc(NC(=O)CCc2nnc3ccc(N4CCOCC4)nn23)c1 | -2.37% (inactive) |
| Cc1ccc(C(=O)NC(=S)NCc2cccnc2)cc1 | 2.77% (inactive) |
| COC(=O)C1=C(C)NC2=C(C(=O)c3ccccc32)C1c1ccc(-c2ccc(C(=O)O)cc2)o1 (stereo unspecified) | 17.7% (inactive) |
| O=C(CC(=O)c1cccnc1)c1ccccc1 | -23.9% (inactive) |
| COC(C/C=C/C(=O)[C@@H](C)OCc1ccccc1)OC | 24.4% (active) |
| CCCCc1cc2c(s1)CCCC/C2=N/O | -9.56% (inactive) |
| CC(NC(=O)Nc1cccc([N+](=O)[O-])c1)c1ccc2c(c1)OCO2 (stereo unspecified) | 8.55% (inactive) |

| Structure (SMILES) | inhibition |
| --- | --- |
| FC(F)(F)C1CCCN(c2nsc3ccccc23)C1 (stereo unspecified) | 28.5% (active) |
| COc1ccc2c(c1OC)C(=O)OC2Nc1nc(-c2ccccc2)cs1 (stereo unspecified) | 38.8% (active) |
| Cc1cc(N2CCCC2=O)cc(C)c1S(N)(=O)=O | -1% (inactive) |
| COC(=O)COc1cccc2c(=O)n(CC(=O)NCc3ccccc3)ccc12 | -4.9% (inactive) |
| O=C1C=CC(=O)N1c1ccc(N2CCCCC2)cc1 | 29% (active) |
| O=C(CCSc1ccccc1)NCCSc1ccccn1 | 4.14% (inactive) |
| CCCN1CCn2c3c(c4cc(Br)ccc42)CCCC31 (stereo unspecified) | -7.51% (inactive) |
| COc1ccc(/C(C)=N/NC(=O)CCC(=O)Nc2ccc(Cl)cc2Cl)c(OC)c1 | -4.09% (inactive) |
| O=C(COC(=O)CN1C(=O)C2CCCCC2C1=O)Nc1ccc(F)c(F)c1F (stereo unspecified) | -2.34% (inactive) |
| O=C(Nc1nc(-c2ccco2)c(-c2ccco2)s1)c1ccco1 | 25.3% (active) |
| COc1ccc(C2=NO[C@@H]3C(=O)N(Cc4ccccc4)C(=O)[C@H]23)cc1OC | 3.37% (inactive) |
| COc1ccc(C(=O)/C=C/Nc2ccccn2)cc1 | 0.9% (inactive) |
| CC(=O)NC1CCN(CC(=O)Nc2nccs2)CC1 | 6.01% (inactive) |
| OC1CSc2nc3ccccc3n2C1 (stereo unspecified) | 1.22% (inactive) |
| CCCc1cc(-c2n[nH]c(=S)n2CC)c2ccccc2n1 | -2.69% (inactive) |
| COc1ccc(/C(O)=C2/C(=O)C(=O)N(CCCN(C)C)C2c2ccccc2)cc1OC (stereo unspecified) | -4.94% (inactive) |
| O=C(O)c1cc2ccccc2c(=O)s1 | 10.5% (inactive) |
| CCC(=O)Nc1ccc(C(=O)CSc2nnc(CNc3ccc(Cl)cc3)o2)cc1OC | -15.2% (inactive) |
